Only some compounds are listed: those with a hit (about 1.1% of all), similar ones and a draw of the others.
FBPA Giardia inh – Giardia lamblia aldolase inhibition. A8B2U2. purified Giardia FBPA. Potency, µM (titrated, usually from 59.6 µM), actives largely listed as inhibitors. actives 0.71% (n = 290,000). AID 2451; further: nearly all actives have a fitted effect of over 55% in size
Target sequence (A8B2U2 whole entry, looked up): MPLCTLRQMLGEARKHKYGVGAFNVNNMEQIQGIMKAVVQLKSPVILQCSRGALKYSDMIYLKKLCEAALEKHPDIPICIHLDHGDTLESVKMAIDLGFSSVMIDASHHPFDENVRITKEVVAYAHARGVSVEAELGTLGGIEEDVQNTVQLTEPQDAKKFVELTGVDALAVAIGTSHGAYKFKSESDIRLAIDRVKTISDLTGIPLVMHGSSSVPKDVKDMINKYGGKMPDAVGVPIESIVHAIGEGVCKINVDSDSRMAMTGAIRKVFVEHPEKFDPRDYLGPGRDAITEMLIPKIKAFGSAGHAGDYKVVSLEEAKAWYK
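40 nM FBPA preincubated 10 min at RT with compound (up to 57.5 uM final), then substrate plus GAPDH/TPI/NAD/arsenate coupling and diaphorase/resazurin added. Fluorescence read after 20 min at RT, 525/598 nm.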
AmpC no deterg – inhibitors of E. coli AmpC beta-lactamase without detergent; AmpC nitrocefin hydrolysis, absorbance 480 nm, 0.0001% Triton; Potency, µM (series often up to 57.1 µM), hits mostly inhibitors; actives 0.52% (n = 330,000); AID 485341; further: nearly all actives have a fitted effect of over 20% in size
Target sequence (P00811 whole entry, looked up): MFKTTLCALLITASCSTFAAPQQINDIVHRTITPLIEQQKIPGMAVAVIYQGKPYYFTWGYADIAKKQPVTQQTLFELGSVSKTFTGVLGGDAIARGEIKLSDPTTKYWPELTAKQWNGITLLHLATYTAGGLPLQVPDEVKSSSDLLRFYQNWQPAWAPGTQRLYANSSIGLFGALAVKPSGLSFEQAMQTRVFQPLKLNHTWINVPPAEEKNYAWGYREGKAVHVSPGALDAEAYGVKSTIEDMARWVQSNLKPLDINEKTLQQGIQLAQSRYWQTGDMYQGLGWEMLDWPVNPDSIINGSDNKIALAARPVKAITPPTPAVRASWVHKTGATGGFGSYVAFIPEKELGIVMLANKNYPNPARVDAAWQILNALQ
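20 mM phosphate pH 7.0 + 0.01% (detergent screen) or 0.0001% Triton X-100; 5.3 nM AmpC reagent; cpd preinc 15 min RT; nitrocefin (800 uM stock) to start; A480 q20 s × 4 min; Activity was normalised to no-enzyme and no-compound control wells.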
AmpC detergent – blocks E. coli AmpC beta-lactamase in detergent assay; AmpC hydrolysis of nitrocefin, absorbance 480 nm, 0.01% Triton; Potency, µM (series often up to 114 µM), hits mostly inhibitors; actives 0.041% (n = 370,000); AID 485294; further: nearly all actives have a fitted effect of over 25% in size
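AmpC (5.3 nM in the dispensed reagent) in 20 mM phosphate pH 7.0 with 0.01% (detergent screen) or 0.0001% Triton X-100 was preincubated with compounds for 15 min at room temperature. Nitrocefin was then added from an 800 uM solution, and hydrolysis was followed at 480 nm.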
SARS PLP yeast – blocks SARS-CoV papain-like protease in a yeast assay; actives 0.19% (n = 330,000); AID 485353; Potency, µM (titrated, usually from 32.9 µM), hits mostly activators; S. cerevisiae expressing SARS-CoV PLpro, growth rescue; calls by dose curve; further: nearly all actives have a fitted effect of over 55% in size
Each line names hits and unclear results; the compound was inactive in the other large screens; ! = a repeat was not active. Unless noted, the call rests on the fitted dose curve; in most records, active means well fitted curve in the direction sought with a large enough effect; inconclusive means small, poorly fitted or top-dose-only effect, or another doubt; inactive means no such curve, though single readings can be large; an effect the other way counts as inactive or inconclusive.

O=S(=O)(Nc1cccc2cccnc12)c1ccccc1O	FBPA Giardia inh 19.9µM (no result: AmpC no deterg, AmpC detergent, SARS PLP yeast)
O=C(/C=C/c1ccc(O)cc1)OC[C@H]1O[C@@H](Oc2c(-c3ccc(O)cc3)oc3cc(O)cc(O)c3c2=O)[C@H](O)[C@@H](O)[C@@H]1O	none (no result: AmpC no deterg, AmpC detergent, SARS PLP yeast)
Cc1ccc(N2C(=O)NC(=O)/C(=C/c3cnc(-c4ccccc4)nc3)C2=O)cc1C	SARS PLP yeast 12.6µM
CC(C)Cc1cc(C(=O)N2CCN(c3ccc(F)cc3)CC2)no1	AmpC no deterg 0.32µM
c1ccc(-c2nc(-c3cccnc3)n[nH]2)cc1	none
CC(=O)[O][Hg][c]1ccccc1	FBPA Giardia inh 17.7µM (no result: AmpC no deterg, AmpC detergent, SARS PLP yeast)
CCCNC(=O)Cn1sc2nc(C)cc(C)c2c1=O	AmpC no deterg inconclusive, AmpC detergent 79µM
Cc1ccc2c(c1)C=CC(C#N)N2C(=O)c1ccccc1 (configuration not stated)	SARS PLP yeast 11.2µM
CCCNC(=O)Cc1cc(=O)[nH]c(=O)[nH]1	AmpC no deterg inconclusive
CC(C)(C)C1=CC(=Nc2ccccc2N)C=C(C(C)(C)C)C1=O	AmpC detergent inconclusive
Cc1ccc2c(c1)C(=C(C#N)C#N)C(=O)N2CCN1CCOCC1	FBPA Giardia inh 3.15µM
N=C1SC(c2ccccc2)C(=O)N1c1ncc(Cc2ccccc2)s1 (configuration not stated)	AmpC no deterg 31.6µM
CC[C@H](C)[C@H](NC(=O)[C@H](CCC(=O)O)NC(=O)[C@H](CO)NC(=O)[C@@H](NC(=O)[C@H](C)N)C(C)C)C(=O)N[C@@H](CCC(N)=O)C(=O)N[C@@H](CC(C)C)C(=O)N[C@@H](CCSC)C(=O)N[C@@H](Cc1cnc[nH]1)C(=O)N[C@@H](CC(N)=O)C(=O)N[C@@H](CC(C)C)C(=O)NCC(=O)N[C@@H](CCCCN)C(=O)N[C@@H](Cc1cnc[nH]1)C(=O)N[C@@H](CC(C)C)C(=O)N[C@@H](C)C(=O)N[C@@H](CO)C(=O)N[C@H](C(=O)N[C@@H](CCC(=O)O)C(=O)N[C@@H](CCCNC(=N)N)C(=O)N[C@@H](CCSC)C(=O)N[C@@H](CCC(N)=O)C(=O)N[C@@H](Cc1c[nH]c2ccccc12)C(=O)N[C@@H](CC(C)C)C(=O)N[C@@H](CCCNC(=N)N)C(=O)N[C@@H](CCCCN)C(=O)N[C@@H](CCCCN)C(=O)N[C@@H](CC(C)C)C(=O)N[C@@H](CCC(N)=O)C(=O)N[C@@H](CC(=O)O)C(=O)N[C@H](C(=O)N[C@@H](Cc1cnc[nH]1)C(=O)N[C@@H](CC(N)=O)C(=O)N[C@@H](Cc1ccccc1)C(=O)O)C(C)C)C(C)C	none (no result: AmpC no deterg, AmpC detergent, SARS PLP yeast)
CN(C)c1ccc(-c2ccc(C3C4C=CCCC4(C)C(=O)N3Cc3ccccc3)c(F)c2)cc1 (configuration not stated)	none (no result: AmpC no deterg, AmpC detergent, SARS PLP yeast)
CC(/C=N/NC(=O)c1ccc(CN2c3cccc4cccc(c34)S2(=O)=O)cc1)c1ccccc1 (configuration not stated)	none
CN1CCC(=O)N(C(CSc2ccc(Br)cc2)c2ccccc2)CC1 (configuration not stated)	none (no result: AmpC no deterg, AmpC detergent, SARS PLP yeast)
O=C(N/N=C\c1c(O)ccc2ccccc12)c1ccc(O)cc1	SARS PLP yeast 12.6µM
Brc1cccc(-c2n[nH]c(-c3ccccc3)n2)c1	AmpC no deterg 8.9µM
Cc1ccc(S(=O)(=O)N2CCc3nc(-c4ccccc4)c4c(c3C2)CO[C@@H](C)C4)cc1	none (no result: AmpC no deterg, AmpC detergent, SARS PLP yeast)
C[C@H](O)C(N)C(=O)O (some centres not stated)	none (no result: AmpC no deterg, AmpC detergent, SARS PLP yeast)
Cc1ccc(-n2nnnc2SCC(=O)Nc2sc(C)c(C)c2C#N)cc1C	AmpC no deterg 0.316µM, SARS PLP yeast inconclusive
COc1cc(/C=N/NC(=O)CC2(C)OCCO2)cc(Br)c1O	none
Cn1c(SCC(=O)Nc2ccc(F)cc2F)nnc1-c1cccnc1	AmpC no deterg 0.316µM, AmpC detergent inconclusive
O=c1[nH]cc(N=Cc2cc([N+](=O)[O-])ccc2O)c(=O)[nH]1	none
CC(C)NC[C@H](O)c1ccc(O)c(O)c1	FBPA Giardia inh 9.98µM!, AmpC detergent inconclusive (no result: SARS PLP yeast)
COc1ccc(/C=N/NC(=O)c2nn(-c3ccccc3)c(=O)c3c(N)scc23)cc1	FBPA Giardia inh 2.51µM
N/C(COc1cccc(Cl)c1)=N\NS(=O)(=O)c1ccccc1	AmpC no deterg 0.316µM
O=C1c2cccc3cccc(c23)C(=O)N1OS(=O)(=O)c1ccc(Cl)cc1	none
Cc1ccc(Cc2cnc(N3C(=N)SC(c4ccccc4)C3=O)s2)cc1 (configuration not stated)	AmpC no deterg inconclusive
O=C(NN=C1CCCCCC1)c1cc2ccccc2cc1O	none
N#C/C(=C\c1ccc(Sc2nc3ccccc3[nH]2)o1)c1ccccc1	AmpC detergent inconclusive
CC1CCc2nn(CC(=O)NCCCN3CCCC3=O)cc2C1 (configuration not stated)	none
CCOC(=O)C1=C(Cc2ccc(C)cc2)C(=O)c2ccccc2C1=O	FBPA Giardia inh 4µM
COC(=O)c1ccc(C(=O)NC2CCSc3ccccc32)cc1 (configuration not stated)	none
Cc1ccc(C)c(N(CC(=O)Nc2cc(Cl)ccc2Oc2ccccc2)S(C)(=O)=O)c1	none
CCCOc1ccc(C(=O)NNC(=S)NC(=O)c2cc(-c3ccccc3)nc3ccccc23)cc1	FBPA Giardia inh inconclusive, AmpC no deterg 4.5µM
CCc1ccc(NC(=O)c2nc3nc(C)cc(C(F)F)n3n2)cc1	none (no result: FBPA Giardia inh, AmpC no deterg, SARS PLP yeast)
CC1CN(S(=O)(=O)c2cccc(C(=O)OCc3cc(=O)oc4cc(O)ccc34)c2)CC(C)O1 (configuration not stated)	none
COc1ccc(/C=N/NC(=O)c2nn(-c3ccc(Cl)cc3)c(=O)c3c(N)scc23)cc1	FBPA Giardia inh inconclusive
Cc1cc(O)c(C(C)C)cc1N=Cc1ccccc1O	FBPA Giardia inh 3.54µM
c1ccc(Oc2nc(NC3CCCCC3)c3[nH]cnc3n2)cc1	FBPA Giardia inh 15.8µM (no result: AmpC no deterg, AmpC detergent, SARS PLP yeast)
Cc1ccc(NC(=S)NC2CCSc3ccccc32)cc1C (configuration not stated)	AmpC no deterg 11.2µM (no result: FBPA Giardia inh)
Cc1cc(C)c(N(Cc2ccccc2)S(=O)(=O)c2ccc(OCCNC(=O)c3cc4ccccc4o3)cc2)c(C(=O)NO)c1	none (no result: AmpC no deterg, AmpC detergent, SARS PLP yeast)
CCNS(=O)(=O)c1ccc(NC(=O)Nc2cc(C)ccc2OC)cc1	AmpC no deterg 11.2µM
CCN(CC)c1ccc(S(=O)(=O)Nc2cc(Cl)ccc2Cl)cc1NC(=S)NC(=O)C1CCCC1	AmpC no deterg 25.1µM, AmpC detergent inconclusive
O=C(N=Nc1c(O)[nH]c2ccccc12)c1cc(NS(=O)(=O)c2cccs2)cc(NS(=O)(=O)c2cccs2)c1	AmpC no deterg 15.8µM
O=C(O)CC1Oc2ccc(Cl)cc2NC1=O (configuration not stated)	AmpC no deterg 11.2µM, AmpC detergent inconclusive
COc1ccc(Br)cc1/C=N/N1C(=O)CSC1=S	AmpC no deterg 28.2µM, AmpC detergent inconclusive
CN(C)c1cccc2c1c(NC(=O)c1ccc(Cl)cc1)nn2C	FBPA Giardia inh 17.7µM
CC(=O)c1ccc(NS(=O)(=O)c2ccc3[nH]c(=O)[nH]c3c2)cc1	none (no result: FBPA Giardia inh, AmpC no deterg, SARS PLP yeast)
Cc1cccc(C)c1N(CC(=O)Nc1cc(Cl)ccc1Oc1ccccc1)S(C)(=O)=O	AmpC no deterg 0.159µM, AmpC detergent inconclusive
C/C(=N\Nc1ccc2nncn2n1)c1ccco1	none
CC1CCc2nn(CC(=O)N3CCCCCC3)cc2C1 (configuration not stated)	AmpC no deterg 0.562µM
Nc1nnc2c(n1)CCCC2	FBPA Giardia inh inconclusive, AmpC no deterg 0.159µM
COc1ccccc1C1CC(=O)Oc2cc3c(cc21)OCO3 (configuration not stated)	FBPA Giardia inh 39.7µM (no result: AmpC no deterg, AmpC detergent, SARS PLP yeast)
COc1ccc(C2/C=C\CN(C(=O)C3CCCC3)C(C)C(=O)N2Cc2ccc(F)cc2)cc1 (configuration not stated)	none (no result: AmpC no deterg, AmpC detergent, SARS PLP yeast)
COC(=O)CNc1n[nH]c(=S)[nH]c1=O	FBPA Giardia inh inconclusive
CN1CC[C@@]2(C)c3cc(O)ccc3N(C)C12 (some centres not stated)	FBPA Giardia inh 2.81µM (no result: AmpC no deterg, AmpC detergent, SARS PLP yeast)
CCCC[C@@H]1CCCO[C@@](C(=O)NCc2ccc(S(C)(=O)=O)cc2)(C(F)(F)F)C1	none (no result: AmpC no deterg, AmpC detergent, SARS PLP yeast)
S=C(Nc1ccc2nsnc2c1)NC1CCCCC1	FBPA Giardia inh 1.8µM
CCc1ccc(S(=O)(=O)ON2C(=O)c3ccccc3C2=O)cc1	AmpC detergent 35µM
